Here are results for 6 compounds from PubChem BioAssay.

Inconclusive results are not listed. Calls of active or inactive are those of the source.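 The calls were made as follows, unless noted: active = viability increase at or above a cutoff of the median across tested compounds plus 3 SD (cut at about 8.5% in these data, passing the limit was not always enough); inconclusive = some gains above the cutoff, reason not given; inactive = the rest.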

For test [1], the target named is Pantothenate synthetase (Mycobacterium tuberculosis (strain ATCC 25618 / H37Rv)) (UniProt P9WIL5). The test can be described thus: Recombinant Mtb pantothenate synthetase (PanC) inhibitors, coupled enzyme, confirmatory (AID 375; call rule not given here;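 also: 0% = full reaction with vehicle and 100% = no enzyme background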). To be noted: coupled enzyme assay; at 10 µM, stronger effect = higher value.
A short description of test [2]: reducers of endogenous Her2 protein level, primary screen, SKBR3 breast tumor cells, AlphaScreen, ATP viability (AID 461;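 active = Her2 level under about 52% in both replicate screens, with viability over 70% of control, limit read from the data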;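 as to Her2 level: lower value means less Her2 protein in the cells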;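 as to viability: percent of carrier control wells set as 100% viability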). The following applies: 18-24 h, measured here: SKBR3 viability, ATP luminescence, at 10 µM. A general note: Bead proximity is the source of the signal in Alpha formats.
In test [3] the target is Receptor tyrosine-protein kinase erbB-2 (Homo sapiens) (UniProt P04626). Described as above. The following applies: 18-24 h, at 10 µM, stronger effect = lower value.
Test [4] is described as follows: SK-BR-3 cell growth inhibitors, pilot screen, 24 h, human (AID 572;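 active = viability at or below 10% of carrier control in both of two separate runs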;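 also: compound exposure lasted between 18 and 24 h rather than exactly 24 h; 100% = carrier-treated control wells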). To be noted: SK-BR-3 viability, CellTiter-Glo luminescence, at 10 µM, stronger effect = lower value.
Test [5] in a line: HUVEC growth inhibition – cell-based, human, primary screen (AID 575;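 active = viability at or below 30% in both replicate assays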;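 also: 100% = median of untreated cell wells with 0.1% DMSO on each plate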). To be noted: HUVEC proliferation, CellTiter-Glo luminescence, 72 h; at 10 µM; stronger effect = lower value. (In general: Cellular ATP, detected with luciferase, serves as a proxy for viable cell number.)
The nature of test [6]: growth inhibitors of H69AR lung tumor, primary screen, human, duplicate replicates (AID 580;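 active = viability at or under a set limit in both replicates, limit being median viability minus 3 SD, cut at about 48% in these data, passing the limit was not always enough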;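 also: 100% = mean luminescence of untreated wells and 0% = no signal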). To be noted: H69AR lung tumor cells viability, ATP luminescence, 72 h; at 10 µM; stronger effect = lower value.
A short description of test [7]: reversal of MRP1-mediated doxorubicin resistance, pilot screen, H69AR cells, doxorubicin co-treatment (AID 601;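 active = viability loss from added drug above about 55%, and viability with drug at most 40%, in both replicates, limit read from the data, passing the limit was not always enough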). The following applies: CellTiter-Glo, 72 h, at 10 µM; for differential viability (reversal): stronger effect = higher value.
The nature of test [8]: 384-well plate pilot, post-Golgi transport modulator project, inhibition of yeast transport mutant growth (AID 636; in the data active = inhibition above about 31%). The following applies: absorbance 615 nm, about 18 h, stronger effect = higher value.
A short description of test [9]: growth suppression of yeast trafficking mutant, preliminary HTS, modulators of trafficking downstream of Golgi apparatus project, 1536-format plate, OD 615 nm (AID 637; in the data active = inhibition above about 30%). The following applies: yeast transport mutant growth, absorbance 615 nm, 18 h; stronger effect = higher value.
Test [10] is described as follows: OD615 S. cerevisiae growth inhibition, permissive medium, pilot counter-assay, permissive growth control for S. cerevisiae lifespan shortening project (AID 705;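 active = growth inhibition above 25% in both replicates, a cutoff set 3 SD above the mean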). The following applies: OD615, 24 h, at 10 µM, stronger effect = higher value.
Test [11] in a line: Restrictive medium S. cerevisiae growth inhibition, OD615, pilot screen of yeast lifespan reduction project, restrictive growth control (AID 706;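 active = growth inhibition above a set limit, 3 SD over mean compound inhibition, in both replicates, cut at about 43% in these data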;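 also: modified DeaD lifespan yeast strain shifted to restrictive glucose medium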). The following applies: OD615, 48 h, at 10 µM, stronger effect = higher value.
Test [12] in a line: viability gain of MRP-1-high H69AR cells under doxorubicin, pilot screen, MRP-1 activator project, CellTiter-Glo, duplicate (AID 807).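 Also: compound pretreatment 18-22 h then 72 h combined with doxorubicin; 0% = doxorubicin alone and 100% = vehicle without doxorubicin.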 The following applies: H69AR viability with doxorubicin, CellTiter-Glo luminescence; at 10 µM; stronger effect = higher value.
Test [13] is described as follows: growth suppression of PTEN-deleted HCT116, pilot screen, cell-based, HCT116 clonal line, CellTiter-Glo (AID 824;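 active = viability at or below 27.92% in each of two runs, the all-compound median minus 4 SD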;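 also: 0% = 20 µM Hyamine control and 100% = vehicle cell control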). The following applies: 60 h, at 10 µM, stronger effect = lower value.
Test [14] can be described thus: inhibitors of the yeast RAM network, pilot screen, dse1pr::URA3 reporter, 5-FOA selection (AID 869;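 active = inhibition over a set limit, the all-compound mean plus 3 SD, in both replicate runs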;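 also: 0% = DMSO wells with no growth and 100% = 10 µM 1-NA-PP1 with full growth; RAM network block rescues cells from 5-FOA so hits raise OD615 growth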). The following applies: S. cerevisiae dse1pr::URA3 5-FOA growth, OD615, 2 d, at 10 µM, stronger effect = higher value.
Test [15] is described as follows: RAM signaling pathway blockade in yeast – S. cerevisiae, Pdr1DBD-CYC8 efflux-inhibited sensitized strain, primary screen (AID 1298;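 active = RAM network inhibition above 8.4% in each of two replicates, 3 SD over the compound average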;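 also: 0% = DMSO untreated cells without growth and 100% = 10 µM 1-NA-PP1 full growth; higher means more yeast growth rescued from 5-FOA killing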). The following applies: S. cerevisiae cbk1-as DSE1-URA3 strain, 5-FOA growth OD615, 2 d; at 50 µM; stronger effect = higher value.
Test [16] is described as follows: growth suppression of beta-catenin knockout HCT116, pilot screen, human colon tumor cells (AID 823;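 active = cell viability at or below a set limit in both duplicate runs, the limit being the all-compound median minus 4 SD, cut at about 23% in these data, passing the limit was not always enough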;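 also: 0% = wells killed by 20 µM Hyamine and 100% = untreated DMSO cell wells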). The following applies: CellTiter-Glo, 60 h, at 10 µM, stronger effect = lower value.
[17] abbreviates: H69AR cells + 2 uM doxorubicin, measured here: viability with 2 uM doxorubicin, stronger effect = lower value.
Setting [18] is: H69AR cells, compound alone cytotoxicity.

Sequence of Pantothenate synthetase (Mycobacterium tuberculosis (strain ATCC 25618 / H37Rv)) (P9WIL5 whole entry, looked up): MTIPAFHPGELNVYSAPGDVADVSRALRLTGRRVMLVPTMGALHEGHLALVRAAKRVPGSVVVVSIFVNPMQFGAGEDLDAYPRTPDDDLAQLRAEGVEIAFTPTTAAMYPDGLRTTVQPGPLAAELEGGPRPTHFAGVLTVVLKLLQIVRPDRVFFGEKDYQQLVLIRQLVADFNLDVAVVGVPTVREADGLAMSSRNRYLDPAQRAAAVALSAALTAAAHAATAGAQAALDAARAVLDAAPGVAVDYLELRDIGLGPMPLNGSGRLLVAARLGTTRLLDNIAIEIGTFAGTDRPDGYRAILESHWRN
Sequence of Receptor tyrosine-protein kinase erbB-2 (Homo sapiens) (P04626 whole entry, looked up): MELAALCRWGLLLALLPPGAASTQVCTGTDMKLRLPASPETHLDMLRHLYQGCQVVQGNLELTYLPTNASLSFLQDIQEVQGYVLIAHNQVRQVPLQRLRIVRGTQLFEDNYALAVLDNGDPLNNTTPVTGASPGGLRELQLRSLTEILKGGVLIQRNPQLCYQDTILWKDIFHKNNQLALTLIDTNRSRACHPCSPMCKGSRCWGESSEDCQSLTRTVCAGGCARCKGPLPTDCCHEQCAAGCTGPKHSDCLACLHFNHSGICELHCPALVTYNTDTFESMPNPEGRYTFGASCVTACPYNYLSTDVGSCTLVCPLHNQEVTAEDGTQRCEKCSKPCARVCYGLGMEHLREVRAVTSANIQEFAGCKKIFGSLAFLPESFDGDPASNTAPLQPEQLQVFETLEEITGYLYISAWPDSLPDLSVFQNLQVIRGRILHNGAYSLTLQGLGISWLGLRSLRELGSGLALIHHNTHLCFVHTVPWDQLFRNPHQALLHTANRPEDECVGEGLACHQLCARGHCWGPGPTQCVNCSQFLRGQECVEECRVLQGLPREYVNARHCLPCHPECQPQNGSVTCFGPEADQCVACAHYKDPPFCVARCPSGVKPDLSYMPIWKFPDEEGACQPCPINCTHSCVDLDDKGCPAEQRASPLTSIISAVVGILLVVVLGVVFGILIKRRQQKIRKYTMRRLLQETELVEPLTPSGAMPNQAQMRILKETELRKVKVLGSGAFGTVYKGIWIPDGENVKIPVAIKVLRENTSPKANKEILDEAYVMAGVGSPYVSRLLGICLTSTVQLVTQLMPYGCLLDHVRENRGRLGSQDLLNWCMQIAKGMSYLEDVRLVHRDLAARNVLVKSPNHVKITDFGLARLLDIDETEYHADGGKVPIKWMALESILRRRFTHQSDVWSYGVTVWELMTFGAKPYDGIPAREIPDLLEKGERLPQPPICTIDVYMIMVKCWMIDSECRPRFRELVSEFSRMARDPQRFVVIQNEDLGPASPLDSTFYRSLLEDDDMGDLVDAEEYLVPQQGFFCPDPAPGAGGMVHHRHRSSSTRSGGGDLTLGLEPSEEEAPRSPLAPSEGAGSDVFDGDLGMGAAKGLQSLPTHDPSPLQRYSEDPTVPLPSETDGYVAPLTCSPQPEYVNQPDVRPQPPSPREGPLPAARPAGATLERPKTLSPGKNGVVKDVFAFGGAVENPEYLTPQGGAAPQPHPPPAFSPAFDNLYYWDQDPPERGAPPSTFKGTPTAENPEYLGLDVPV

A word on the inhibition: it is the relative decrease from the control value, in per cent. One may read the viability as a read-out of living cells in per cent, often relative to untreated cells. On to `COC(=NC1CCCC1)C(O)c1c[nH]c2ccccc12` (centres undefined), for which the inhibition in [1] was 0% (inactive); in [8] it was -0.82% (inactive); in test [9], -4.44% (inactive); in [14] it was 0.825% (inactive). Also, the viability in [2] was 101%; in [4], 101% (inactive); in test [5], 102% (inactive); in test [6] it was 108% (inactive); in test [7] (setting [17]), 106%; in test [7] (setting [18]), 108%. Moreover, in test [13], the viability was 81.2% (inactive). The Her2 level in test [3] was 103% (inactive). Moreover, in test [7] (H69AR cells + 2 uM doxorubicin), the differential viability (reversal) was 1.98% (inactive). The growth inhibition in [10] is -12.2% (inactive); in test [11] it was -12.5% (inactive). Further, in test [12], the viability increase was -4.16% (inactive). Moreover, in test [15], the RAM network inhibition is 0.62% (inactive).
`C[C@H]1CCCC(=O)CCC/C=C/c2cc(O)cc(O)c2C(=O)O1`: the inhibition in [1] is 0% (inactive); in [8], -3.47% (inactive); in test [9], 1.15% (inactive); in test [14] it was 2.21% (inactive). Also, the viability is 98.5% in test [2]; 98.5% (inactive) in [4]; 38.4% (active) in test [6]; 95.8% in [7] (setting [17]); 38.4% in test [7] (setting [18]); 65.3% (inactive) in test [16]. Moreover, in [13], the viability was 66.5% (inactive). Also, the Her2 level in test [3] is 16% (active). Besides, in test [7] (H69AR cells + 2 uM doxorubicin), the differential viability (reversal) is -57.4% (inactive). The growth inhibition in test [10] is -12.9% (inactive); in test [11], -14.8% (inactive). For the same compound, in test [12], the viability increase was -6.31% (inactive). Besides, in test [15], the RAM network inhibition was 4.86% (inactive).
As to `CP(C)(=O)CCC(=O)O`, the inhibition in test [1] is 0% (inactive); in test [8] it was -4.94% (inactive); in test [9], 3.44% (inactive); in [14], 0.42% (inactive). The viability was 101% in test [2]; 101% (inactive) in test [4]; 81.4% (inactive) in test [5]; 100% (inactive) in [6]; 82.1% in test [7] (setting [17]); 100% in test [7] (setting [18]). Also, the viability was 101% (inactive) in test [16] and 98.1% (inactive) in test [13]. For the same compound, the Her2 level in test [3] is 105% (inactive). In addition, the differential viability (reversal) in [7] (H69AR cells + 2 uM doxorubicin) was 18.2% (inactive). Besides, the growth inhibition in [10] is -18% (inactive); in test [11], -19.2% (inactive). For the same compound, the viability increase in test [12] was 0.16% (inactive). The RAM network inhibition in test [15] is 2.22% (inactive).
Regarding `CCOc1ccc(-n2c(O)c(C=Nc3ccc(N4CCOCC4)cc3)c(=O)[nH]c2=O)cc1`, the values for the growth inhibition in test [10] and in test [11] were -8.12% (inactive) and -10.6% (inactive), respectively. In addition, the viability increase in test [12] is -3.19% (inactive). Also, the viability in test [16] is 97.8% (inactive); in test [13], 103% (inactive). For the same compound, the inhibition in [14] is 0.445% (inactive). Also, the RAM network inhibition in test [15] is 5.35% (inactive).
`CCCCCCOc1ccc(CN2CCN(C)CC2)cc1`: the inhibition was 0% (inactive) in test [1], -5.06% (inactive) in test [8], 3.44% (inactive) in test [9] and -0.45% (inactive) in [14]. Also, the viability in [2] is 83.5%; in test [4] it was 83.5% (inactive); in test [5], 61.5% (inactive); in [6] it was 77.2% (inactive); in test [7] (setting [17]) it was 70.5%; in test [7] (setting [18]), 77.2%. For the same compound, the viability was 47.7% (inactive) in test [16] and 49% (inactive) in test [13]. Besides, the Her2 level in test [3] is 87% (inactive). Also, the differential viability (reversal) in [7] (H69AR cells + 2 uM doxorubicin) is 6.76% (inactive). Besides, the results for the growth inhibition in [10] and in [11] were -13.5% (inactive) and -20.8% (inactive), respectively. In addition, the viability increase in [12] was -5.38% (inactive). Moreover, the RAM network inhibition in test [15] was 0.09% (inactive).
For `Cc1cc(OCC(=O)OC(C)(C)C)c2c3c(c(=O)oc2c1)CCC3`, the results for the growth inhibition in test [10] and in test [11] were -8.29% (inactive) and -17% (inactive), respectively. Moreover, in test [12], the viability increase is -2.71% (inactive). Further, the viability was 88.2% (inactive) in test [16] and 85.6% (inactive) in test [13]. Further, the inhibition in [14] is 2.17% (inactive). Moreover, in test [15], the RAM network inhibition is 5.46% (inactive).
